For 17 compounds, growth results are on record in PubChem BioAssay (NCI).

The panel holds about 83,000 compounds, 20% with a hit somewhere; the sample as a whole holds those more often.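 Note: values are percent growth. 100 is the growth of untreated cells, values between 100 and 0 indicate rising inhibition; between -100 and 0 indicates cell death.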 Values without a mark were called inactive. Calls of active or inactive are those of the source. How the source made its calls: active means growth percent below 10; inactive means the rest.

Assay in all cases: NCI-60 one-dose screen, 48 h (100 = growth as untreated, 0 = no growth, -100 = all killed)
The test system of assay [1] is HCT-15 colon. To be noted: 10 µM.
Assay [2] concerns HT29 colon. To be noted: 10 µM.
The test system of assay [3] is SNB-19 CNS. To be noted: 10 µM.
The subject of assay [4] is U251 CNS. To be noted: 10 µM.
The test system of assay [5] is PC-3 prostate. To be noted: 10 µM.
Assay [6] concerns SK-MEL-5 melanoma. To be noted: 10 µM.
For assay [7], the system named is UACC-62 melanoma.
The test system of assay [8] is LOX IMVI melanoma. To be noted: 10 µM.
Assay [9] deals with SK-MEL-28 melanoma. Particulars: 10 µM.
Assay [10] relates to SNB-75 CNS. Particulars: 10 µM.

Consider `C#CCSc1nnnn1-c1ccc(Br)c(C)c1`, for which the growth in assay [1] is 95.4%; in assay [2], 89.7%; in assay [3] it was 86.4%; in [4], 81.8%; in assay [5] it was 99.7%; in [6], 88.3%. The growth in assay [7] (10 µM unless noted) is 65.6%; in assay [8] it was 97.4%; in [9], 124%.
Consider `NC(=O)N/N=C\c1ccco1`, for which the growth in assay [1] was 107%; in assay [2], 103%; in [3], 102%; in [4], 101%; in assay [5], 104%; in [6], 107%. Also, the growth was 103% in [7] (10 µM unless noted), 102% in [8] and 116% in [9].
Turning to `CC1CCCC(CC(N)=O)CC1` (stereo not drawn), the growth in assay [1] is 107%; in assay [2] it was 85%; in [3], 110%; in [4], 99.7%; in assay [5], 78.8%; in assay [6] it was 103%. Also, the growth was 104% in [7] (10 µM unless noted), 101% in assay [8] and 119% in assay [9].
As to `c1ncc2[nH]cnc2n1`, the growth in assay [1] was 87.2%; in assay [2] it was 92.3%; in assay [3], 102%; in assay [4], 103%; in [5], 86.3%; in assay [6], 97.1%. The values for the growth in assay [7] (10 µM unless noted), in assay [8] and in [9] were 91.9%, 103% and 100%, respectively.
Regarding `CN(C)C(C)(C)CC(C)(C)C`, the growth in [1] is 100%; in assay [2] it was 119%; in [3], 105%; in assay [4], 107%; in assay [6], 105%; in assay [7] (10 µM unless noted), 105%. For the same compound, the figures for the growth in [8] and in [9] were 100% and 109%, respectively.
For `CC(=O)N(C)c1ccc([N+](=O)[O-])cc1`, the growth in assay [1] was 102%; in assay [2], 102%; in assay [3], 97.5%; in assay [4], 101%; in [5], 93.5%; in [6], 103%. In addition, the growth in assay [7] (10 µM unless noted) is 104%; in assay [8], 98.4%; in [9] it was 114%.
For `NC(=S)CN1CCOCC1`, the growth in [1] was 107%; in assay [2], 100%; in assay [3], 104%; in assay [4] it was 102%; in [5], 91.9%; in assay [6] it was 106%. Besides, the growth in assay [7] (10 µM unless noted) is 99%; in [8], 104%; in assay [9] it was 106%.
As to `C=C1CC/C=C(\C)C(=O)C[C@@H]2[C@@H]1CC2(C)C`, the growth in [1] was 99%; in assay [2], 112%; in assay [3], 95.7%; in [4], 100%; in assay [5], 92.6%; in assay [6] it was 106%. For the same compound, the growth is 101% in assay [7] (10 µM), -99.1% (active) in [7] (100 µM), 89.7% in assay [8] and 104% in assay [9].
On to `O=C(O)c1ccccc1NCc1ccco1`, for which the growth was 108% in assay [1]; 98.7% in assay [2]; 108% in assay [3]; 103% in [4]; 111% in assay [5]; 100% in assay [6]. Further, the results for the growth in assay [7] (10 µM unless noted), in assay [8] and in [9] were 101%, 93.5% and 111%, respectively.
With `O=C(CC(=O)c1ccccc1O)c1ccccc1`, the growth in [1] is 74.4%; in assay [2], 87.8%; in assay [3], 86.9%; in assay [4] it was 63.3%; in [5], 92.6%; in assay [7] (10 µM unless noted), 91%. Besides, the figures for the growth in assay [8] and in [9] were 76.9% and 99.3%, respectively.
For the compound `N#CCc1ccc([N+](=O)[O-])cc1`, the growth was 105% in [1]; 104% in assay [2]; 96.6% in assay [3]; 98.5% in assay [4]; 95.8% in [5]; 92.8% in assay [7] (10 µM unless noted). In addition, the growth in assay [8] is 100%; in assay [9] it was 106%.
For the compound `CC(C)=NNc1ccc([N+](=O)[O-])cc1[N+](=O)[O-]`, the growth in [1] is 62.3%; in assay [2] it was 91.8%; in assay [3] it was 98.3%; in [4] it was 92.9%; in assay [5], 87.3%; in assay [6] it was 102%. In addition, the growth in assay [7] (10 µM unless noted) was 65.1%; in assay [8] it was 77.6%; in assay [9], 111%.
With `CCOC(=O)c1cc(/C=C/c2cccc(Cl)c2)on1`, the growth in assay [1] is 64.8%; in [2], 78.8%; in assay [10] it was 87.4%; in assay [4], 87.5%; in assay [6], 96.9%; in [7] (10 µM unless noted), 78.8%. Besides, the growth is -3.76% (active) in assay [8] and 104% in assay [9].
Consider `CCOC(=O)/C(=C/c1ccc(OC)cc1)N(CC)CC`, for which the growth in [1] was 112%; in assay [2], 109%; in assay [3], 103%; in assay [4] it was 99.1%; in [5] it was 95.4%; in assay [6] it was 99.7%. The growth is 102% in assay [7] (10 µM unless noted), 97.7% in [8] and 112% in assay [9].
As for `CCC(O)CC(CC)CO` (stereo not drawn), the growth is 104% in [1]; 113% in assay [2]; 114% in assay [3]; 111% in assay [4]; 101% in assay [5]; 106% in [6]. In addition, the growth in assay [7] (10 µM unless noted) was 112%; in assay [8] it was 103%; in assay [9] it was 101%.
Turning to `COC(=O)/C=C\C(=O)OC`, the growth is 107% in assay [1]; 103% in assay [2]; 109% in assay [3]; 105% in [4]; 93.1% in assay [5]; 106% in assay [6]. Besides, the growth is 101% in assay [7] (10 µM unless noted), 102% in assay [8] and 112% in assay [9].
With `Cc1ccncc1C(N)=O`, the growth in [1] is 96.6%; in [2], 105%; in [10] it was 80.9%; in assay [4] it was 98.3%; in assay [6], 100%; in [7] (10 µM unless noted), 95.8%. The growth in assay [8] is 93.2%.
